Our source for the growth values is PubChem BioAssay (NCI).

The panel holds about 83,000 compounds, 20% with a hit somewhere; the sample as a whole holds those more often.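 Compound tested at a single concentration for 48 hours in 96-well plates; a percent growth value below 10 was scored as active.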 Unmarked numbers belong to inactive results. Activity calls are given as the source filed them.

Holding throughout (assay): NCI-60 one-dose screen, 48 h (100 = growth as untreated, 0 = no growth, -100 = all killed)
Holding throughout (settings): 10 µM unless noted

Test [1] has as its system T-47D breast.
Test [2] deals with BT-549 breast.
Test [3] has as its system SW-620 colon.
For test [4], the system named is MCF7 breast.
Test [5] has as its system HCT-116 colon.
In test [6] the test system is HCC-2998 colon.
The subject of test [7] is KM12 colon.
For test [8], the system named is MDA-MB-435 melanoma.

`O=S(=O)(Nc1ccc(I)c(Cl)c1)c1ccc(-c2cnc(C3CC3)o2)cc1`: the growth is 26.9% in test [1]; 57.1% in test [2]; 15.3% in test [3]; 17% in test [4]; 26.6% in test [5]; 59.1% in test [6]. In addition, in test [7], the growth was 32%.

`CCN1C(=O)N(CC)C2C1NN=C1SC(c3ccccc3)=CC(=O)N12` (configuration not stated): the growth is 42.1% in test [1]; -4.35% (active) in test [2]; 18.3% in test [3]; 17.7% in test [4]; 14.9% in test [5]; 21.1% in test [6]. In addition, the growth in test [7] is 27.2%.

`COc1ccc(-c2ccnc3c(C#N)c(Nc4ccccc4)nn23)cc1OC`: the growth in test [1] is 80.5%; in test [2], 86.1%; in test [3], 90%; in test [4], 90.2%; in test [6], 99.1%; in test [7], 96.6%.

`NCCN1CCN(c2nc(-c3ccccc3)nc3nc(-c4ccccc4)oc23)CC1`: the growth in test [1] is -16.2% (active); in test [2], 92.5%; in test [3], -55% (active); in test [4], -88.3% (active); in test [5] it was -82.2% (active); in test [6], -14.4% (active). For the same molecule, in test [7], the growth was -55.4% (active).

Turning to `CCn1c2ccc(/C=N/OCCCN(C)C)cc2c2cc(/C=N/OCCCN(C)C)ccc21`, the growth was 105% in test [1]; 60.9% in test [2]; -47.3% (active) in test [3]; -92% (active) in test [4]; -72.2% (active) in test [5]; -49.4% (active) in test [6]. Further, the growth in test [7] is 17.1%.

Regarding `CC(C)=CCC[C@](C)(O)[C@H]1CC[C@]2(C)[C@@H]1CC[C@@H]1[C@@]3(C)CCC(NC(=O)c4ccccc4C(=O)O)C(C)(C)[C@@H]3CC[C@]12C` (some centres not stated), the growth in test [1] is 79.4%; in test [2] it was 113%; in test [3], 91%; in test [4], 73%; in test [5], 86.9%; in test [7], 87.9%.

Regarding `O=S(=O)(NCCCNc1nccc(-n2cnc3ccccc32)n1)c1ccc(F)cc1`, the growth in test [1] was 25.5%; in test [2] it was 34.9%; in test [3], 96.2%; in test [4], 63.7%; in test [5] it was 58.7%; in test [6] it was 102%. Further, the growth in test [7] is 48.9%.

On to `NS(=O)(=O)Oc1ccc2nc(Nc3ccc(F)c(F)c3)ccc2c1`, for which the growth in test [1] is 90%; in test [8], 89%; in test [3], 105%; in test [4] it was 93.2%; in test [5] it was 92.2%; in test [6] it was 90.3%. Besides, the growth in test [7] was 58.9%.

As for `COc1cc(/C=C/C(=O)c2ccc(N3CCN(C)CC3)cc2)ccc1F`, the growth in test [1] was 44.4%; in test [8], 54.7%; in test [3], 33%; in test [4] it was 24.9%; in test [5], 27.8%; in test [6] it was 73%. Moreover, the growth in test [7] was 36.7%.

As to `Cc1ccc(C2CC(c3ccc(Nc4nc(NCCO)nc(Nc5ccc(Cl)cc5)n4)cc3)=Nc3c(N)nc(N)nc3N2)cc1` (configuration not stated), the growth in test [2] was 80.7%; in test [8], -93.1% (active); in test [3], -88.9% (active); in test [4], -68.4% (active); in test [5], -97% (active); in test [6], -65.3% (active). Besides, in test [7], the growth is -88% (active).

`NS(=O)(=O)c1ccc(Nc2nc(N/N=C/c3ccc([N+](=O)[O-])cc3)nc(Nc3ccccc3)n2)cc1`: the growth in test [2] was 18.5%; in test [8], 33.2%; in test [3], 18.2%; in test [4], 9.76% (active); in test [5], 16.5%; in test [6] it was 19.6%. The growth in test [7] was 37.5%.

Regarding `C#CCOc1ccc(C(Nc2ccc(Cl)cc2)c2nnnn2C2CCCCC2)cc1` (configuration not stated), the growth in test [2] is 85.7%; in test [3], 94.2%; in test [4], 75.5%; in test [5], 61.4%; in test [6], 98.7%; in test [7], 95.9%.

In the case of `COc1cc([C@H]2OC[C@H]3[C@@H]2CO[C@@H]3c2ccc(O)c(OC)c2)ccc1O`, the growth was 68.5% in test [2]; 107% in test [8]; 107% in test [3]; 96.1% in test [4]; 92.8% in test [5]; 96% in test [6]. For the same molecule, in test [7], the growth was 90.6%.

Turning to `O=S(=O)(NC1CC2CCC1C2)c1ccc2c(c1)C(=NO)c1cc(S(=O)(=O)NC3CC4CCC3C4)ccc1-2` (configuration not stated), the growth is 31.7% in test [2]; 27.1% in test [8]; -63.4% (active) in test [3]; 25.3% in test [4]; 20.3% in test [5]; 38.9% in test [6].

In the case of `COc1cc(/C=C/C(=O)c2ccc(NC(=O)CSc3nnc(-c4ccc5nc(-c6ccccc6)[nH]c5c4)o3)cc2)cc(OC)c1OC`, the growth is 81.6% in test [2]; 94.1% in test [8]; 98.8% in test [3]; 43.9% in test [4]; 40.8% in test [5]; 111% in test [6]. The growth in test [7] is 90%.

For `O=C(Nc1ccc(F)cc1)c1cc(-c2ccc(F)cc2F)ccc1O`, the growth in test [2] was -10.3% (active); in test [8], 5.11% (active); in test [3], 17%; in test [4], 2.19% (active); in test [5] it was 2.09% (active); in test [6] it was 31.5%. The growth in test [7] is 6.07% (active).

Regarding `CS(=O)(=O)c1ccc(-c2nn(-c3ccccc3)cc2/C=N/NC(=O)c2ccncc2)cc1`, the growth in test [2] is 97.1%; in test [8], 85.4%; in test [3], 102%; in test [4] it was 93.8%; in test [5], 107%; in test [6], 102%. The growth in test [7] is 90.7%.

As to `COc1ccc(Cn2cc3c(c2-c2cc(OC)c(OC)c(OC)c2)CCCc2cnoc2-3)cc1`, the growth in test [2] was 63.3%; in test [8], -48.2% (active); in test [3], 25.6%; in test [4] it was 11.5%; in test [5], 19%; in test [6], 32.4%. Besides, the growth in test [7] is 29%.

For the molecule `Cc1[nH]nc2ccc(-c3nc4cnc(N5CCN(C)CC5)cn4c3Nc3ccc(F)cc3Br)cc12`, the growth is 91.1% in test [2]; 30.7% in test [8]; 32.8% in test [3]; 15.5% in test [4]; 11% in test [5]; 59.3% in test [7].

For `O=C(NNc1nc2cc(F)ccc2n2cncc12)c1cnccn1`, the growth in test [2] was 55%; in test [8], 25%; in test [3] it was 24.5%; in test [4] it was 14.8%; in test [5] it was 23%; in test [7], 20.8%.

As to `CC(C)(C)n1nnnc1C(Nc1nccs1)c1cc2cccc3ccc4cccc1c4c32` (configuration not stated), the growth is 100% in test [2]; 96.2% in test [8]; 98.8% in test [3]; 76.3% in test [4]; 91.7% in test [5]; 113% in test [6]. In addition, in test [7], the growth is 101%.

Consider `COc1cccc(/C=C/C(=O)c2ccc(NC(=O)COc3cccc4cccnc34)cc2)c1`, for which the growth in test [2] was 86.1%; in test [8] it was 100%; in test [3] it was 94.3%; in test [4] it was 52.4%; in test [5] it was 3.49% (active); in test [6] it was 99.3%. Also, the growth in test [7] is 96.3%.

In the case of `COc1cc(C(=O)C[n+]2ccc3ccccc3c2)cc(OC)c1OC`, the growth in test [2] is 107%; in test [8], 100%; in test [3], 94%; in test [4] it was 96.3%; in test [5], 95.9%; in test [6] it was 103%. For the same molecule, in test [7], the growth was 96.1%.

Regarding `O=c1[nH]c(CCl)nc2c1cnn2-c1ccccc1`, the growth was 94.1% in test [2]; 104% in test [8]; 102% in test [3]; 79.5% in test [4]; 94.9% in test [5]; 105% in test [6]. For the same molecule, the growth in test [7] is 101%.

Turning to `CC1(COc2ccc3ncc(C#Cc4cncc(C(=O)Nc5cc(C(C)(C)C)on5)c4)n3n2)COC1`, the growth is 81.3% in test [2]; 50% in test [8]; 38.2% in test [3]; 40.5% in test [4]; 17.9% in test [5]; 49.7% in test [6]. Further, the growth in test [7] was 15%.

Consider `C=C(C)[C@@H]1CC[C@]2(C(=O)NCCCN(CCC#N)CCC#N)CC[C@]3(C)[C@H](CC[C@@H]4[C@@]5(C)CCC(=O)C(C)(C)[C@@H]5CC[C@]43C)[C@@H]12`, for which the growth is 118% in test [2]; 100% in test [3]; 84.9% in test [4]; 97.1% in test [5]; 104% in test [6]; 95.9% in test [7].

Take `COc1ccc(Cn2cc3c(c2-c2ccccc2)CCCc2cnoc2-3)cc1[N+](=O)[O-]`: the growth is 81% in test [2]; 1.77% (active) in test [8]; 41.3% in test [3]; 34.4% in test [4]; 46.9% in test [5]; 85.7% in test [6]. Besides, in test [7], the growth was 49.4%.

For `CC(=O)c1ccc(NC(=O)COc2ccc(C3SCC(=O)N3c3ccc(Br)cc3)cc2)cc1` (configuration not stated), the growth in test [2] was 95.7%; in test [8], 102%; in test [3], 110%; in test [4], 89.6%; in test [5], 91%; in test [6], 103%. Moreover, the growth in test [7] was 98.2%.

Turning to `Nc1n[nH]c2cccc(C#Cc3cccc(NC(=O)c4cccc(OC(F)(F)F)c4)c3)c12`, the growth is 85% in test [2]; 41% in test [8]; 57.1% in test [3]; 58.8% in test [4]; 21.7% in test [5]; 38% in test [6]. Further, the growth in test [7] was 58%.

For `C#C[C@]1(O)CC[C@H]2[C@@H]3CC=C4c5sc(-c6ccccn6)nc5CC[C@]4(C)[C@H]3CC[C@@]21C`, the growth is 59.8% in test [2]; 74.2% in test [3]; 49.3% in test [4]; 62% in test [5]; 92.5% in test [6]; 85.7% in test [7].
